From PubChem BioAssay (NCATS)
Records with an inconclusive call do not appear. Active and inactive are the calls of the source. Calls follow the shape of the dose curve; as a rule, active = well fitted activation curve with a large enough effect in the repeat runs; inconclusive = weak or mixed curves; inactive = flat fitted curve, though single readings scatter.

Experiment: qHTS assay for small molecule agonists of the antioxidant response element (ARE) signaling pathway measured by Nrf2-dependant transcriptional activity (AID 720636); also: % of control where 0% means no effect
Settings: ARE-luc HepG2, Nrf2 luciferase reporter, 16 h; series mostly up to 92.4 µM; activation: at the top concentration
Description: National Center for Advancing Translational Sciences [NCATS] NIH Chemical Genomics Center [NCGC] U.S. Environmental Protection Agency [EPA] National Institutes of Environmental Health Sciences [NIEHS] National Toxicology Program [NTP] Assay Overview: The antioxidant response element (ARE) signaling pathway plays an important role in the cellular anti-oxidant defense. Exposure to stressors which are exogenous like ionizing radiations, chemicals, U-V light, and endogenous like cell signaling, metabolic processes or inflammation, reactive oxygen species (ROS), can induce oxidative stress in the cells. Oxidative stress has been implicated in the pathogenesis of a variety of diseases ranging from cancer to neurodegeneration. ARE-luc HepG2 cell line (Simmons et al., Current Chemical Genomics, 5:1-12, 2011) has been used for identifying the chemicals that induce oxidative stress. The cell line has an Nrf2-responsive luciferase reporter gene that has been engineered to measure Nrf2-dependant transcriptional activity.
Assay Protocol Summary: For measuring ARE induction; 2,000 ARE-luc HepG2 cells in 5 uL of assay medium containing 1% dialyzed FBS per well were dispensed into white wall/solid bottom 1536-well plates using a Flying Reagent Dispenser (FRD) (Aurora Discovery). The assay plates were incubated for 6 hr at 37 C to allow cell attachment to the well bottom, followed by the transfer of 23 nL compound or DMSO vehicle by a pin tool (Kalypsys). The plates were incubated for 16 hr at 37 C and 5% CO2, followed by the addition of 5 uL of ONE-GloTM luciferase reagent (Promega) into each well using FRD. After 30 min room temperature incubation, plates were read on a ViewLux plate reader (PerkinElmer).

Question: For `Nc1ccc(Cc2ccc(N)c(Cl)c2)cc1Cl`, which “activation” value is on record?
Answer: 0.376% (inactive)

Question: For `NC1CCC(CC2CCC(N)CC2)CC1` (stereo not given), which Potency is on record?
Answer: inactive

Question: Which “activation” value does the source give for `ClCCBr` here?
Answer: -0.68% (inactive)

Question: With `Cc1ccc(N=C=O)cc1N=C=O` as the compound, how does the Potency read?
Answer: inactive

Question: For `C=C(C)CCl`, which “activation” value is on record?
Answer: -0.613% (inactive)

Question: For `[O-][Cl+2]([O-])O`, which “activation” value is on record?
Answer: -1.03% (inactive)

Question: With `N#CCCCCC#N` as the compound, how does the “activation” value read?
Answer: -1.4% (inactive)

Question: For `C=CC(=O)OCC(CC)CCCC` (stereo not given), which Potency is on record?
Answer: inactive

Question: With `CCSC(=O)N1CCCCCC1` as the compound, how does the Potency read?
Answer: inactive

Question: Which “activation” value does the source give for `Cc1ccc(N)c(C)c1` here?
Answer: -1.23% (inactive)

Question: For `Cc1ccc2c(C)cccc2c1`, which “activation” value is on record?
Answer: -1.83% (inactive)

Question: Which Potency does the source give for `ClCc1ccccn1` here?
Answer: inactive

Question: Which Potency does the source give for `Cc1ccc(N)cc1N` here?
Answer: inactive

Question: Which “activation” value does the source give for `ClP(Cl)(Cl)(Cl)Cl` here?
Answer: 0.819% (inactive)

Question: For `CCOP(=S)(OCC)Oc1nc(Cl)c(Cl)cc1Cl`, which Potency is on record?
Answer: inactive

Question: Which “activation” value does the source give for `OC[P+](CO)(CO)CO` here?
Answer: 0.122% (inactive)

Question: For `OCCCCO`, which “activation” value is on record?
Answer: -0.532% (inactive)

Question: Which “activation” value does the source give for `Cc1cccc(C)c1N` here?
Answer: -1.5% (inactive)

Question: Which “activation” value does the source give for `CCOC(=O)C1OC1(C)c1ccccc1` (stereo not given) here?
Answer: -0.0195% (inactive)

Question: Which “activation” value does the source give for `Clc1ccccc1` here?
Answer: -0.933% (inactive)

Question: With `CC(C)OS(C)(=O)=O` as the compound, how does the “activation” value read?
Answer: 0.165% (inactive)

Question: For `CCCCCCCCCCCOC(=O)c1ccccc1C(=O)OCCCCCCCCCCC`, which “activation” value is on record?
Answer: -1.51% (inactive)

Question: For `COc1ccccc1N`, which “activation” value is on record?
Answer: -0.338% (inactive)

Question: For `BrCCc1ccccc1`, which “activation” value is on record?
Answer: -1.08% (inactive)

Question: For `ClCCCCl`, which “activation” value is on record?
Answer: 0.446% (inactive)

Question: For `CC(C)(OOC(C)(C)c1ccccc1)c1ccccc1`, which Potency is on record?
Answer: inactive

Question: For `C(CCOCC1CO1)COCC1CO1` (stereo not given), which “activation” value is on record?
Answer: 1.09% (inactive)

Question: With `C/C=C/CC#N` as the compound, how does the “activation” value read?
Answer: -1.09% (inactive)

Question: With `CN(C)N=O` as the compound, how does the “activation” value read?
Answer: -0.327% (inactive)

Question: For `OCCOCCO`, which “activation” value is on record?
Answer: -0.762% (inactive)

Question: With `O=NN1CCCCC1` as the compound, how does the “activation” value read?
Answer: -0.626% (inactive)

Question: Which Potency does the source give for `Nc1cc(Cl)cc(C(=O)O)c1Cl` here?
Answer: inactive

Question: For `O=[N+]([O-])c1cc(Cl)c(Cl)cc1Cl`, which “activation” value is on record?
Answer: 1.53% (inactive)

Question: Which “activation” value does the source give for `O=S(=O)(O)F` here?
Answer: -1.75% (inactive)

Question: For `CCCN(CCC)c1c([N+](=O)[O-])cc(C(F)(F)F)cc1[N+](=O)[O-]`, which Potency is on record?
Answer: inactive

Question: With `Nc1ccc(Cc2ccc(N)cc2)cc1` as the compound, how does the Potency read?
Answer: inactive

Question: For `Cc1ccccc1[N+](=O)[O-]`, which “activation” value is on record?
Answer: 0.131% (inactive)

Question: For `Oc1cc(Cl)ccc1Cl`, which Potency is on record?
Answer: inactive

Question: For `BrCC(Br)C1CCC(Br)C(Br)C1` (stereo not given), which “activation” value is on record?
Answer: -0.761% (inactive)

Question: Which “activation” value does the source give for `Nc1ccccc1-c1ccccc1` here?
Answer: 0.724% (inactive)
